Reference: PubChem BioAssay (NCI)
This is part of a sample that, as a whole, favours compounds with a hit. Of some 83,000 tested, about 20% had one in any assay.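 For each line, cells grew in 96-well plates with the test compound present at a single concentration for 48 hours.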 A number with no mark means an inactive call. Active and inactive are the calls of the source. Rule for the calls: active = growth percent below 10; inactive = the rest.

Tests used:
Test in all cases: NCI-60 one-dose screen, 48 h (100 = growth as untreated, 0 = no growth, -100 = all killed)
EKVX NSCLC = details: 10 µM unless noted
SN12C renal = details: 10 µM unless noted
UO-31 renal = details: 10 µM unless noted
TK-10 renal = details: 10 µM unless noted
ACHN renal = details: 10 µM unless noted
CAKI-1 renal = details: 10 µM
A498 renal = details: 10 µM unless noted
CCRF-CEM leukemia = details: 10 µM unless noted
MOLT-4 leukemia = details: 10 µM unless noted
SR leukemia = details: 10 µM unless noted
RPMI-8226 leukemia = details: 10 µM unless noted
OVCAR-8 ovarian = details: 10 µM unless noted
OVCAR-5 ovarian = details: 10 µM unless noted
OVCAR-4 ovarian = details: 10 µM unless noted
SK-OV-3 ovarian = details: 10 µM unless noted
IGROV1 ovarian = details: 10 µM unless noted
HS 578T breast = details: 10 µM unless noted
NCI/ADR-RES ovarian = details: 10 µM unless noted
SK-MEL-2 melanoma = details: 10 µM unless noted
OVCAR-3 ovarian = details: 10 µM unless noted

SMILES | growth (EKVX NSCLC) [%] | growth (SN12C renal) [%] | growth (UO-31 renal) [%] | growth (TK-10 renal) [%] | growth (ACHN renal) | growth (CAKI-1 renal) [%] | growth (A498 renal) | growth (CCRF-CEM leukemia) | growth (MOLT-4 leukemia) [%] | growth (SR leukemia) | growth (RPMI-8226 leukemia) | growth (OVCAR-8 ovarian) | growth (OVCAR-5 ovarian) [%] | growth (OVCAR-4 ovarian) | growth (SK-OV-3 ovarian) | growth (IGROV1 ovarian) [%] | growth (HS 578T breast) [%] | growth (NCI/ADR-RES ovarian) | growth (SK-MEL-2 melanoma) | growth (OVCAR-3 ovarian)
CN1CCN(c2ccc(C(=O)Nc3cccc(-c4cn(-c5ccc(S(N)(=O)=O)cc5)nn4)c3)cc2C(F)(F)F)CC1 | 89.9 | 92.4 | 86.9 | 117 | 87.6% | 73.8 | 97.6% | 70.8% | 13.2 | -1.19% (active) | 10.7% | 86.7% | 84.3 | 84.8% | 102% | 86.9 | 71 | 101% |  | 
COc1cc(C(=O)c2cc(C(C)=O)c3c4ccccc4ccn23)cc(OC)c1OC |  | 74.4 | 43.3 | 70.3 | 71.8% | 30.2 | 34% | 48.9% | 34.6 | 16.8% | 52.3% | 62.9% | 69.9 | 69.1% | 56.2% | 52.6 | 40.5 | 27.9% | 51.5% | 
CS(=O)(=O)c1ccc2c(c1)c1c(n2Cc2ccc(Cl)cc2)CCCC1 | 71.2 | 73.6 | 55.1 | 89.3 | 66.8% | 54.4 | 74.3% | 81.9% | 64.3 | 41.2% | 55.8% | 72.7% | 88.1 | 75.1% | 97.5% | 64 | 85.4 | 48.4% |  | 
COc1ccc2c(ccn2C(=O)N2c3ccccc3Sc3ccccc32)c1 |  | 47.3 |  | 65.1 | 49.2% | 30.9 | -8.02% (active) | 18.7% | 37.2 | 22% | 16.8% | 31.9% | 60.6 | 66.5% | 42.5% | 39.2 | 19.8 | 11.6% | 4.71% (active) | 
CNC(=O)c1cc(Oc2ccc3nc(NC(=O)c4cccc(C(F)(F)F)c4)sc3c2)ccn1 | 101 | 96 | 99.1 | 116 | 102% | 93.6 | 87.3% | 109% | 107 | 111% | 112% | 106% | 97.7 | 101% | 111% | 107 | 102 | 101% |  | 
C=CCn1c(SCC(=O)Nc2ccc(OC)cc2)nnc1-c1ccc(Cl)cc1 | 92.5 | 92.7 | 73.5 | 97.9 | 92.8% | 84.6 | 98.2% | 117% | 84.2 | 74.3% | 105% | 98% | 93.9 | 99.7% | 101% | 89.8 | 92.2 |  |  | 
CCCCCCNC(=O)Oc1ccc(/C(=C(/C)c2ccccc2)c2ccc(OCCN(C)C)cc2)cc1 | 72.2 | 63.6 | 53.9 | 83 | 71.3% | 50.9 | 76.5% | 67.9% | 34.7 | -27.8% (active) | 50.5% | 73.6% | 73 | 73.6% | 93.2% | 66.3 | 64.5 | 71.2% |  | 
Clc1ccc(-c2csc(Nc3cccc(Nc4csc(-c5ccc(Cl)cc5)n4)c3)n2)cc1 | 61.8 | 63.1 | 51.5 | 98.2 | 54.3% | 51.9 | 67.8% | 94.1% | 60.7 | 96.8% | 86.3% | 87.3% | 77.5 | 76.5% | 79.3% | 50.6 | 73.4 | 79.5% |  | 
COc1ccc(NC(=O)[C@H](C)N)cc1C(=O)Nc1cccc(-c2cc(=O)c3c(OC)c(OC)c(OC)cc3o2)c1 | 81.3 | 55.4 | 29.7 | 70.7 | 54.2% | 49 | 50.9% | 52.9% | 51.4 | 36.5% | 44.1% | 50.1% | 102 | 62.4% | 115% | 56.7 | 27.8 | 63.8% |  | 
CC1OC(O[C@@H]2[C@H](O)C(CO)OC(O[C@H]3COC(O[C@H]4CC[C@]5(C)[C@H]6CC[C@]78OC[C@@]9(CC[C@](C)(C=O)C[C@H]97)C(=O)C[C@@]8(C)[C@]6(C)CC[C@H]5C4(C)C)[C@@H](O)[C@@H]3O)[C@H]2OC2OC[C@@H](O)[C@@H](O)[C@@H]2O)[C@@H](O)[C@@H](O)[C@H]1O (stereo partly specified) | 89.2 |  |  | 102 | 97.1% | 84.8 | 132% | 80.5% | 63.6 | 8.86% (active) | 101% | 91.9% | 110 | 91.6% | 86.8% | 94.8 | 103 | 95.2% | 99.4% | 
CCOC(=O)/C(F)=C/C1CC1C1CCCCC1 (stereo unspecified) | 110 | 103 | 91.5 | 95.3 | 105% | 90.9 | 97.2% | 114% | 102 | 111% | 105% | 109% | 102 | 107% | 126% | 110 | 105 | 101% |  | 
CCN1C(=O)N(CC)C2SC(N/N=C/c3cccs3)=NC21 (stereo unspecified) |  | 29.9 | 53.4 | 84.5 | 32.9% | 27.1 | -23% (active) | 17.8% | 13.3 | 15.1% | 23.3% | -4.75% (active) | 43.6 | 62.5% | 31.9% | 23.7 | 15.4 | -0.335% (active) | 13.5% | 
CCOC(=O)c1ccc(N/C=C/C(=O)c2ccccc2)cc1 | 103 | 99.7 | 99.1 | 89.8 | 98.5% | 92.7 | 99.9% | 102% | 97 | 87.8% | 100% | 102% | 101 | 105% | 113% | 110 | 113 |  |  | 
COc1ccc(-c2oc3cc(O)cc(O)c3c(=O)c2OC)cc1O | 38.7 |  |  | 52.3 | 34.1% | 14.9 | -6.41% (active) | 2.67% (active) | 21.4 | 11% | 17.4% | 26.8% |  | 46.2% | 19.2% | 39.8 | 11.2 | 15.4% | 13.2% | -7.51% (active)
CN1CCN(c2ccc(C(=O)/C=C/c3ccc(Cl)c(C(F)(F)F)c3)cc2)CC1 | 70.2 | 49.1 | 50.5 | 102 | 65.7% | 64.1 | 81.6% | 11% | 41.6 | 2.99% (active) | 3.06% (active) | 55% |  | 66% | 105% | 78.1 | 87.3 | 64.4% |  | 
CCNCCCn1c2c(c3cc(OC)c(OC)cc3c1=O)C(=O)c1cc(OC)cnc1-2 | 43.3 | 20.8 | 18 | 64.4 | 6.11% (active) | 18.3 | 15.8% | 8.89% (active) |  |  | -34.9% (active) | 14.1% | 46.2 | 6.87% (active) | -32.1% (active) | 32.3 | 80.2 | 26.9% |  | 
Cc1ccc(/C=C/c2nn3c(-c4ccco4)nnc3s2)cc1 | 108 | 107 | 85.6 | 87.9 | 99.9% | 86.8 | 89% | 98.9% |  | 77.3% | 95.4% | 100% | 100 | 102% | 115% | 107 | 116 |  |  | 
